Source: the OligoGym collection

What follows are sequences tested against TM4SF4 (assay: pooled miR-30 sensor sort-seq; sequence = guide strand). Settings: shRNA.
Further: reference of the scale not given here.

Point of comparison: TCGTGGAGGTGAACATCGCAAA, sensor-assay potency score (higher = more potent) -1.55. Against it:
- TTTTCTAAGCTTTATCAGCTAG — higher, -0.744
- TAAACGAGTATCCAGCTCCCAA — higher, -1.07
- TTTGAAAATAACAAAATTCTAA — higher, -0.879
- AACATCGCAAATCGCTTCCCAC — higher, -1.03
- TTGTCATCTATCACTTTTCCTC — higher, -0.799
- AAGATCATCAAGACACCGCTTC — higher, 0.685
- ATTGAGATAATCCCCGTCGTGG — higher, -0.0711
- TTGACCACCTGGATGGCGCAGA — higher, -0.376
- TTGTTGATTGAAATGGCTGAGA — higher, -0.818

These sequences were tested against TM7SF2 in the same assay as above. Settings: shRNA.

Point of comparison: TTGATGAGGCAGATGACAGAGG, sensor-assay potency score (higher = more potent) -0.497. Against it:
- TTTCGGAAAGTGTTTTTCTGGG — lower, -0.966
- TTTGAAGTCGAAGAAACAGATA — lower, -1.28
- TACTTCTGCAGGCACTGCCGCT — lower, -1.41
- TATTTGAAGTCGAAGAAACAGA — lower, -0.986
- TTGTCCTTCAATTCCTGCCCCT — higher, -0.137
- TTCATGTAGAGAAAGAGGCTGA — higher, 0.647
- TAGAGATGGTCTCAAGCCCAGC — lower, -1.47
- AGATGTAGTAACCAGTAGCATT — lower, -2.06
- TTGAGTCCCAAGTGTGTCGAGG — lower, -0.705
- TCATGTGTGATATCCATGGTGG — higher, -0.309

Each sequence was assayed against TMCC3 in the same assay as above. Settings: shRNA.

Point of comparison: TTATTGAAAACGAACACAGGTG, sensor-assay potency score (higher = more potent) -0.162. Against it:
- TTGAAAACGAACACAGGTGGAG — higher, 0.022
- TTGGGTATCCTTGATCTCCCTC — higher, 0.381
- TTAAAGTGTAACAAAACCCCTC — higher, -0.0862
- TTGCACTTAATTTGAATCCAGG — lower, -0.313
- TTCTCTCTTAAACTGCACCTTC — higher, 0.0499
- TAATGTTAAAGTCACAGTCTGA — lower, -0.348
- TTGTTCACGATGGTAGCGCTGC — lower, -0.609
- TATTTTATTCTTGCTAGTCTTT — lower, -0.521
- TTGCTTGATACGTCCCGCCTGC — lower, -0.167
- TTTGACCTTGTGGAAGTCCAGG — lower, -0.907
- TACCTTTAGAATTTTTTGCTTC — higher, -0.127

Each sequence was assayed against TMCO6 in the same assay as above. Settings: shRNA.

Point of comparison: AACACGCTCATCTCTGAGCTGC, sensor-assay potency score (higher = more potent) -0.789. Against it:
- TTCCTCAGCCTGTAGAAGCTGG — higher, -0.621
- TGCAACATTGCACAGAACTGTG — higher, -0.739
- TTTGTAGCATGTGCTGAGGGAG — higher, -0.612
- TTGTAGCATGTGCTGAGGGAGA — lower, -1.18
- TACTGGACAAACAAGCTTGATG — lower, -0.998
- AACATTGCACAGAACTGTGAGC — higher, -0.57
